{
  "source": "PubChem BioAssay (NCATS)",
  "key": {"[1]": {"assay": "Quantitative High-Throughput drug screen in 47 multiple myeloma cell lines against the NCATS MIPE library collection: OPM2_DSMZ cell viability assay (AID 1919872); for all read-outs here: nearly all actives have a fitted effect of over 30% in size", "procedure,_shortened": "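Approved and investigational drugs from MIPE 4.0 were added by pin tool to 500 cells per well. After 48 hours at 37C, ATP-based CellTiter-Glo luminescence indicated remaining viability.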"}, "[2]": {"assay": "qHTS drug screen for cell cycle checkpoint inhibitors in PARPi-resistant BRCA-mutant ovarian cancer cell lines. (AID 1963452; calls by dose curve)", "details": "PEO1/OlaR viability, CellTiter-Glo luminescence, 96 h, stronger effect = lower value", "procedure,_shortened": "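PEO1, PEO4 and PEO1/OlaR ovarian cancer cells, 600 per well, exposed 96 h at 37C to a dilution series. Viability read by CellTiter-Glo luminescence, normalized to DMSO and empty wells; activity summarized as Z-AUC.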"}, "[3]": {"assay": "qHTS for identification of novel therapeutic agents for treatment of microphthalmiaassociated transcription factor (MiT) renal cell carcinoma (RCC) (AID 1963991; calls by dose curve; note: potency is the fitted concentration of half-maximal effect)", "details": "CellTiter-Glo, 48 h; for z-score: stronger effect = lower value", "procedure,_shortened": "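Three TFE3-fusion RCC cell lines (UOK109, UOK124, UOK145), 500 cells/well, were exposed to the 1912-compound MIPE 4.0 library for 48 hours at 37 C. Viability was read by CellTiter-Glo luminescence, normalised to DMSO (100%) and empty wells (0%), with 11-concentration curve fits.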"}, "[4]": {"assay": "Quantitative High-Throughput drug screen in 47 multiple myeloma cell lines against the NCATS MIPE library collection: RPMI8226_ATCC cell viability assay (AID 1919871); note: nearly all actives have a fitted effect of over 30% in size; note: potency is the fitted concentration of half-maximal effect", "procedure,_shortened": "(§1)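 qHTS format: cells plated (500/well), pin-dosed with MIPE 4.0 compounds, kept 48 h at 37 °C. Readout was CellTiter-Glo luminescence, median RLU.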"}, "[5]": {"assay": "Quantitative High-Throughput drug screen in 47 multiple myeloma cell lines against the NCATS MIPE library collection: KMS11_JCRBsus cell viability assay (AID 1919873)", "procedure,_shortened": "as §1"}, "[6]": {"assay": "Quantitative High-Throughput drug screen in 47 multiple myeloma cell lines against the NCATS MIPE library collection: KMS28BM_JCRB cell viability assay (AID 1919874)", "procedure,_shortened": "as §1"}, "[7]": {"assay": "Quantitative High-Throughput drug screen in 47 multiple myeloma cell lines against the NCATS MIPE library collection: PCM6_Riken cell viability assay (AID 1919870)", "procedure,_shortened": "as §1"}, "[8]": {"details": "measured here: PEO1 parental Z-AUC"}, "[9]": {"details": "TFE3-RCC UOK109 viability, measured here: UOK109 Z-AUC"}, "[10]": {"details": "TFE3-RCC viability, measured here: UOK124 Z-AUC"}, "[11]": {"details": "TFE3-RCC viability, measured here: UOK145 Z-AUC"}},
  "note": "Inconclusive results are not listed. Active and inactive are the calls of the source. Unless noted, calls come from the whole dose curve; as a rule, active = well fitted cell-killing curve with a large enough effect; inconclusive = small, poorly fitted or top-dose-only effect, or effect the other way; inactive = no such curve, though single readings can be large or run the other way. Throughout, for Potency: potency is the fitted concentration of half-maximal effect.",
  "data": [
    {"smiles": "CO[C@H]1C[C@@H]2CC[C@@H](C)[C@@](O)(O2)C(=O)C(=O)N2CCCC[C@@H]2C(=O)O[C@H]([C@@H](C)C[C@@H]2CC[C@H](O)[C@H](OC)C2)CC(=O)[C@H](C)C=C(C)[C@@H](O)[C@@H](OC)C(=O)[C@H](C)C[C@H](C)C=CC=CC=C1C", "values": [
      {"measurement": "Potency", "setting": "[1]", "value": "inactive"},
      {"measurement": "Z-AUC", "setting": "[2]", "value": "-0.986 (inactive)"},
      {"measurement": "Z-AUC", "setting": "[2]; [8]", "value": -0.581},
      {"measurement": "Z-AUC", "setting": "[2]; measured here: PEO4 Z-AUC", "value": -0.84},
      {"measurement": "z-score", "setting": "[3]; [9]", "value": -0.128},
      {"measurement": "z-score", "setting": "[3]; [10]", "value": 1.08},
      {"measurement": "z-score", "setting": "[3]; [11]", "value": -0.61}
    ]},
    {"smiles": "O=C(Nc1c(Cl)cncc1Cl)c1ccc(OC(F)F)c(OCC2CC2)c1", "values": [
      {"measurement": "Potency", "setting": "[4]", "value": "inactive"},
      {"measurement": "Potency", "setting": "[1]", "value": "inactive"},
      {"measurement": "Potency", "setting": "[5]", "value": "inactive"},
      {"measurement": "Potency", "setting": "[6]", "value": "inactive"},
      {"measurement": "Z-AUC", "setting": "[2]", "value": "0.0747 (inactive)"},
      {"measurement": "Z-AUC", "setting": "[2]; [8]", "value": 0.551},
      {"measurement": "Z-AUC", "setting": "[2]; measured here: PEO4 Z-AUC", "value": 0.508},
      {"measurement": "z-score", "setting": "[3]; [9]", "value": -0.715},
      {"measurement": "z-score", "setting": "[3]; [10]", "value": 0.259},
      {"measurement": "z-score", "setting": "[3]; [11]", "value": 0.585}
    ]},
    {"smiles": "Cn1cc(C=C2C(=O)Nc3cccnc32)c2ccccc21", "values": [
      {"measurement": "Potency", "setting": "[4]", "value": "inactive"},
      {"measurement": "Potency", "setting": "[1]", "value": "inactive"},
      {"measurement": "Potency", "setting": "[6]", "value": "inactive"}
    ]},
    {"smiles": "NC(=O)[C@@H](CCC(F)(F)F)N(Cc1ccc(-c2ncon2)cc1F)S(=O)(=O)c1ccc(Cl)cc1", "values": [
      {"measurement": "Potency", "setting": "[1]", "value": "inactive"},
      {"measurement": "Potency", "setting": "[6]", "value": "20.9 µM (active)"},
      {"measurement": "Z-AUC", "setting": "[2]", "value": "0.459 (inactive)"},
      {"measurement": "Z-AUC", "setting": "[2]; [8]", "value": 0.342},
      {"measurement": "Z-AUC", "setting": "[2]; measured here: PEO4 Z-AUC", "value": 0.442}
    ]},
    {"smiles": "O=c1cc(-c2ccccc2)oc2cc(O)c(O)c(O)c12", "values": [
      {"measurement": "Potency", "setting": "[7]", "value": "inactive"},
      {"measurement": "Potency", "setting": "[4]", "value": "inactive"},
      {"measurement": "Potency", "setting": "[6]", "value": "inactive"},
      {"measurement": "Z-AUC", "setting": "[2]", "value": "0.741 (inactive)"},
      {"measurement": "Z-AUC", "setting": "[2]; [8]", "value": 0.629},
      {"measurement": "Z-AUC", "setting": "[2]; measured here: PEO4 Z-AUC", "value": 0.577}
    ]},
    {"smiles": "COc1cc(N2CCC(N3CCN(C)CC3)CC2)ccc1Nc1ncc(Cl)c(Nc2ccccc2S(=O)(=O)C(C)C)n1", "values": [
      {"measurement": "Z-AUC", "setting": "[2]", "value": "-0.172 (inactive)"},
      {"measurement": "Z-AUC", "setting": "[2]; [8]", "value": -0.594},
      {"measurement": "Z-AUC", "setting": "[2]; measured here: PEO4 Z-AUC", "value": -0.618},
      {"measurement": "Potency", "setting": "[3]; TFE3-RCC UOK109 viability, active = Z-AUC below -0.8 in all three lines", "value": "14.8 µM (active)"},
      {"measurement": "z-score", "setting": "[3]; [9]", "value": -1.55},
      {"measurement": "z-score", "setting": "[3]; [10]", "value": -1.62},
      {"measurement": "z-score", "setting": "[3]; [11]", "value": -1.41}
    ]},
    {"smiles": "CC(=O)O[C@]1(C(C)=O)CC[C@H]2[C@@H]3C=C(Cl)C4=CC(=O)[C@@H]5C[C@@H]5[C@]4(C)[C@H]3CC[C@@]21C", "values": [
      {"measurement": "Z-AUC", "setting": "[2]", "value": "0.151 (inactive)"},
      {"measurement": "Z-AUC", "setting": "[2]; [8]", "value": 0.0304},
      {"measurement": "Z-AUC", "setting": "[2]; measured here: PEO4 Z-AUC", "value": 0.0664}
    ]},
    {"smiles": "N[C@@]1(C(=O)O)CS(=O)(=O)[C@H]2[C@H](C(=O)O)[C@H]21", "values": [
      {"measurement": "Potency", "setting": "[4]", "value": "inactive"},
      {"measurement": "Potency", "setting": "[1]", "value": "inactive"},
      {"measurement": "Potency", "setting": "[5]", "value": "inactive"},
      {"measurement": "Potency", "setting": "[6]", "value": "inactive"}
    ]},
    {"smiles": "O=C(NCc1ccncc1)C12C[C@H]3C[C@@H](C1)CC(c1ccc(Cl)cc1)(C3)C2", "values": [
      {"measurement": "Potency", "setting": "[4]", "value": "29.6 µM (active)"},
      {"measurement": "Potency", "setting": "[5]", "value": "14.8 µM (active)"},
      {"measurement": "Potency", "setting": "[6]", "value": "18.7 µM (active)"},
      {"measurement": "Z-AUC", "setting": "[2]", "value": "0.0323 (inactive)"},
      {"measurement": "Z-AUC", "setting": "[2]; [8]", "value": 0.866},
      {"measurement": "Z-AUC", "setting": "[2]; measured here: PEO4 Z-AUC", "value": 0.86}
    ]},
    {"smiles": "COc1ccc2c(Oc3ccc(NC(=O)c4c(C)n(CC(C)(C)O)n(-c5ccccc5)c4=O)nc3)ccnc2c1", "values": [
      {"measurement": "Potency", "setting": "[1]", "value": "inactive"},
      {"measurement": "Potency", "setting": "[6]", "value": "inactive"},
      {"measurement": "Z-AUC", "setting": "[2]", "value": "0.509 (inactive)"},
      {"measurement": "Z-AUC", "setting": "[2]; [8]", "value": 0.436},
      {"measurement": "Z-AUC", "setting": "[2]; measured here: PEO4 Z-AUC", "value": -0.433}
    ]},
    {"smiles": "C[N+]1(C)[C@@H]2CC(OC(=O)[C@H](CO)c3ccccc3)C[C@H]1[C@H]1O[C@@H]12", "note": "(some centres undefined)", "values": [
      {"measurement": "Potency", "setting": "[7]", "value": "inactive"},
      {"measurement": "Potency", "setting": "[4]", "value": "inactive"},
      {"measurement": "Potency", "setting": "[1]", "value": "inactive"},
      {"measurement": "Potency", "setting": "[5]", "value": "inactive"},
      {"measurement": "Potency", "setting": "[6]", "value": "inactive"},
      {"measurement": "z-score", "setting": "[3]; [9]", "value": 0.318},
      {"measurement": "z-score", "setting": "[3]; [10]", "value": 0.652},
      {"measurement": "z-score", "setting": "[3]; [11]", "value": 0.553}
    ]}
  ]
}
